Measured values taken from the supplement of paper PMC10849652.
Of roughly 8,800 targets only a part is listed; those with a hit were picked by preference. About 0.5% of all pairs of compound and target were hits. A number with no mark means an inactive call.

How the values were obtained:
Test in all cases: log2 fold change, soluble protein after heating vs DMSO (PISA); higher = thermal stabilisation; K562 lysate, 10 uM; active = over 0.2 and 3.5 SD of the protein, either way, in both replicates (recomputed)
nilotinib = compound: Cc1cn(-c2cc(NC(=O)c3ccc(C)c(Nc4nccc(-c5cccnc5)n4)c3)cc(C(F)(F)F)c2)cn1 [nilotinib]
In short: (§1)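 A 30 min treatment with 10 μM compound was applied to crude K562 extract at 1 mg/mL protein in PBS pH 7.4 with 1 mM MgCl2. Heating for 3 min spanned 48°C-58°C, after which aliquots were pooled, adjusted to 0.5% NP-40 at 4°C and spun at 21,000xg for 90 min. TMTpro 16plex LC-MS/MS of the supernatant, with channel sums equalised, gave values recorded as log-two fold change in thermal stability against solvent controls, from duplicates.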

[1] = compound: Cc1nc(Nc2n[nH]c3c2CN(C(=O)N[C@H](CN(C)C)c2ccccc2)C3(C)C)c2sccc2n1
In short: as §1

dasatinib = compound: Cc1nc(Nc2ncc(C(=O)Nc3c(C)cccc3Cl)s2)cc(N2CCN(CCO)CC2)n1 [dasatinib]
In short: as §1

[2] = compound: Cc1ncc(-c2ccnc(Nc3ccc(S(C)(=O)=O)cc3)n2)n1C(C)C
In short: as §1

[3] = compound: Cn1cc(-c2ccc3c(c2)CCN3C(=O)Cc2cccc(C(F)(F)F)c2)c2c(N)ncnc21
In short: as §1

quisinostat = compound: Cn1cc(CNCC2CCN(c3ncc(C(=O)NO)cn3)CC2)c2ccccc21 [quisinostat]
In short: as §1

tipifarnib = compound: Cn1cncc1[C@@](N)(c1ccc(Cl)cc1)c1ccc2c(c1)c(-c1cccc(Cl)c1)cc(=O)n2C [tipifarnib]
In short: as §1

[4] = compound: NC(=O)Nc1cc(-c2cccc(F)c2)sc1C(=O)N[C@H]1CCCNC1
In short: as §1

[5] = compound: NC(=O)c1cnc(N[C@@H]2CCCC[C@@H]2N)nc1Nc1cccc(-n2nccn2)c1
In short: as §1

[6] = compound: NC1(c2ccc(-c3nc4ccn5c(=O)[nH]nc5c4cc3-c3ccccc3)cc2)CCC1
In short: as §1

Chain of UniProt Q96PU8 (Q96PU8 whole entry, looked up): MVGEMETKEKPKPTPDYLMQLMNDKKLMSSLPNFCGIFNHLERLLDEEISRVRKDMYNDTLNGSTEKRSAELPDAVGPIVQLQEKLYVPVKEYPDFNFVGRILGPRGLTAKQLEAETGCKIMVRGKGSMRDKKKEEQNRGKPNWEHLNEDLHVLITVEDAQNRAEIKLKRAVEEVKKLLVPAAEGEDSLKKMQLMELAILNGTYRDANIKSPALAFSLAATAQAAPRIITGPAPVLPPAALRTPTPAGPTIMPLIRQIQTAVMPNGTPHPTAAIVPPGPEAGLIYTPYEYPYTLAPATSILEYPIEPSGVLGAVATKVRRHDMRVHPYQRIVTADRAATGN
Chain of UniProt Q9BRX2 (Q9BRX2 whole entry, looked up): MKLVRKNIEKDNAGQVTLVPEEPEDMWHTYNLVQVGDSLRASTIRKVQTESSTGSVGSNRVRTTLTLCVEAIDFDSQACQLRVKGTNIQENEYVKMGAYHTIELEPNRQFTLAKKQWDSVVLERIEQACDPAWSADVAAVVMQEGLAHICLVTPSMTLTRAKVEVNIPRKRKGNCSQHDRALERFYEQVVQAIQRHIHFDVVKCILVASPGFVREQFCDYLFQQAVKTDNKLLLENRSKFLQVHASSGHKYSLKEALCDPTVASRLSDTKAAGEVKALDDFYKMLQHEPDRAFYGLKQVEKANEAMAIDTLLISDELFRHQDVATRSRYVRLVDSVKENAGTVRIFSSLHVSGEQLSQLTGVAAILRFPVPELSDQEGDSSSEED
Chain of UniProt Q9NXJ5 (Q9NXJ5 whole entry, looked up): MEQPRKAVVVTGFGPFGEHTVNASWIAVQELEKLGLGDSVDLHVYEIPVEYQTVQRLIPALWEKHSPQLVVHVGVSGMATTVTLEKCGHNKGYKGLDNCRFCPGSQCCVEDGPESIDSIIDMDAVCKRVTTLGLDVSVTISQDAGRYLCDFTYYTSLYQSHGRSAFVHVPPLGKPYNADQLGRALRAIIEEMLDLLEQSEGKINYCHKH
Chain of UniProt P46020 (P46020 whole entry, looked up): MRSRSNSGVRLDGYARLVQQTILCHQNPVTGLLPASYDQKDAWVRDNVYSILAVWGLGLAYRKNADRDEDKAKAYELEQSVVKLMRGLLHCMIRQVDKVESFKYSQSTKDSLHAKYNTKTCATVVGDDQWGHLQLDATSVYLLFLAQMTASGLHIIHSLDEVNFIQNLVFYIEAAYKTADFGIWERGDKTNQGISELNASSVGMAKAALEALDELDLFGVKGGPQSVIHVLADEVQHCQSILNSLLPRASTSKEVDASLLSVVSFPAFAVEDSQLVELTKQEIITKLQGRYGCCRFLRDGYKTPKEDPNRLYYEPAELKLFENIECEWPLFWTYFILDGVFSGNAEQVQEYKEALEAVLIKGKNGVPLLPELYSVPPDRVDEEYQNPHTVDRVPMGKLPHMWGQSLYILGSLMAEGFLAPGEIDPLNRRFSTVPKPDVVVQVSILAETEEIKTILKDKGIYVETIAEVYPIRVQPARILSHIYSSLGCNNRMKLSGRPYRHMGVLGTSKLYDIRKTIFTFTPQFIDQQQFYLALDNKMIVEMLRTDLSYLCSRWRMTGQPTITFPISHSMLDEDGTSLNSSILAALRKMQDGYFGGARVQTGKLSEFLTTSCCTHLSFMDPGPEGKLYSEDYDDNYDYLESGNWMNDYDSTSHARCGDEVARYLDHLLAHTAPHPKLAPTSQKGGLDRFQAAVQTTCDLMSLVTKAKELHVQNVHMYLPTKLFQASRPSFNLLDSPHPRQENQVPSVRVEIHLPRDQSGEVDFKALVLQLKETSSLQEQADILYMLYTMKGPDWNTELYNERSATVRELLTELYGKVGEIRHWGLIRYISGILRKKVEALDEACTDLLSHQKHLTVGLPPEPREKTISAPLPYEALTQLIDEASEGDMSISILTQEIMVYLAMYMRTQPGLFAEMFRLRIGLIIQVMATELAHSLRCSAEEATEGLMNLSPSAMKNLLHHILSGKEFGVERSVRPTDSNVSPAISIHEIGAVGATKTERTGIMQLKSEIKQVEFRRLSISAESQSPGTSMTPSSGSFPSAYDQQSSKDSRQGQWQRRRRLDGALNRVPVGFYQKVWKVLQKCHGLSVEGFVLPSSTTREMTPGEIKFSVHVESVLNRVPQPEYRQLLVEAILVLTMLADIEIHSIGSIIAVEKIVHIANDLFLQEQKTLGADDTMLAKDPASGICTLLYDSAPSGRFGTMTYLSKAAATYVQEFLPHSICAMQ
Chain of UniProt P13667 (P13667 whole entry, looked up): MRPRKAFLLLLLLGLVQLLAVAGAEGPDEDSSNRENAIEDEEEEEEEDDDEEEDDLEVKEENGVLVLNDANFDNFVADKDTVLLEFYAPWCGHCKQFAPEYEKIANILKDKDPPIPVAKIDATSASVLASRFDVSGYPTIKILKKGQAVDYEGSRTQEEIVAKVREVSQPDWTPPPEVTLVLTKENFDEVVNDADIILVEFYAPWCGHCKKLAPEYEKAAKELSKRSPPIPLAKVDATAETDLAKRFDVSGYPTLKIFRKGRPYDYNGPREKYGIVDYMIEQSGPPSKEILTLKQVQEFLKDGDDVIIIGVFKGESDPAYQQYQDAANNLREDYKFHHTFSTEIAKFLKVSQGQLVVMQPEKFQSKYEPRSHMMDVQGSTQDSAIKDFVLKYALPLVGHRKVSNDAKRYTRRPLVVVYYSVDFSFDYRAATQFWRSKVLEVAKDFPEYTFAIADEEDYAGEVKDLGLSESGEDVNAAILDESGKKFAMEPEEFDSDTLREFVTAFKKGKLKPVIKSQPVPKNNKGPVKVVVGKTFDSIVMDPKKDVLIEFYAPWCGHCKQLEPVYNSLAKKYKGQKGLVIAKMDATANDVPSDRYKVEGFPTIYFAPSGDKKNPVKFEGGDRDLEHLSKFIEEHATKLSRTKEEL
Chain of UniProt Q9H4Z3 (Q9H4Z3 whole entry, looked up): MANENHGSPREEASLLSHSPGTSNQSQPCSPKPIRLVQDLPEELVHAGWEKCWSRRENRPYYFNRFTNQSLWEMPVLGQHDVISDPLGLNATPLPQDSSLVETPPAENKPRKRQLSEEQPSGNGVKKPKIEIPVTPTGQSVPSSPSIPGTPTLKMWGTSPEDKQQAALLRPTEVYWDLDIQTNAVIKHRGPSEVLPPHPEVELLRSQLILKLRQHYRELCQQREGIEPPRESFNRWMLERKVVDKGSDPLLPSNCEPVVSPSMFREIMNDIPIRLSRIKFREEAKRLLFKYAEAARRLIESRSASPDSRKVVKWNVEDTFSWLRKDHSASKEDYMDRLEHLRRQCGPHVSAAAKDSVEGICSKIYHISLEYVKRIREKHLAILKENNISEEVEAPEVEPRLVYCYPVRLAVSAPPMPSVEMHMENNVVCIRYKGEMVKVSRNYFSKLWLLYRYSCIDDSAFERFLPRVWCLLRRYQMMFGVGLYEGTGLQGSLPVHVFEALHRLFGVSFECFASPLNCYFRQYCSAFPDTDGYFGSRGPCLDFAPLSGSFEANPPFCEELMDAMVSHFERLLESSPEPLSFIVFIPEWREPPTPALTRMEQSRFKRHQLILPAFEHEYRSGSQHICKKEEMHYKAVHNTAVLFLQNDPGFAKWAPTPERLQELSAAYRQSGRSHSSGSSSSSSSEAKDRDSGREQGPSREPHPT
Chain of UniProt Q93096 (Q93096 whole entry, looked up): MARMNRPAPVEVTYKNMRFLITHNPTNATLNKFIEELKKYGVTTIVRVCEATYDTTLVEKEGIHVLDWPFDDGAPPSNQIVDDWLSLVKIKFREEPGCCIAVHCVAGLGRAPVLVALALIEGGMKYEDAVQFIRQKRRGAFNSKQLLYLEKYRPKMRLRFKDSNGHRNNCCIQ
Chain of UniProt Q8IZ21 (Q8IZ21 whole entry, looked up): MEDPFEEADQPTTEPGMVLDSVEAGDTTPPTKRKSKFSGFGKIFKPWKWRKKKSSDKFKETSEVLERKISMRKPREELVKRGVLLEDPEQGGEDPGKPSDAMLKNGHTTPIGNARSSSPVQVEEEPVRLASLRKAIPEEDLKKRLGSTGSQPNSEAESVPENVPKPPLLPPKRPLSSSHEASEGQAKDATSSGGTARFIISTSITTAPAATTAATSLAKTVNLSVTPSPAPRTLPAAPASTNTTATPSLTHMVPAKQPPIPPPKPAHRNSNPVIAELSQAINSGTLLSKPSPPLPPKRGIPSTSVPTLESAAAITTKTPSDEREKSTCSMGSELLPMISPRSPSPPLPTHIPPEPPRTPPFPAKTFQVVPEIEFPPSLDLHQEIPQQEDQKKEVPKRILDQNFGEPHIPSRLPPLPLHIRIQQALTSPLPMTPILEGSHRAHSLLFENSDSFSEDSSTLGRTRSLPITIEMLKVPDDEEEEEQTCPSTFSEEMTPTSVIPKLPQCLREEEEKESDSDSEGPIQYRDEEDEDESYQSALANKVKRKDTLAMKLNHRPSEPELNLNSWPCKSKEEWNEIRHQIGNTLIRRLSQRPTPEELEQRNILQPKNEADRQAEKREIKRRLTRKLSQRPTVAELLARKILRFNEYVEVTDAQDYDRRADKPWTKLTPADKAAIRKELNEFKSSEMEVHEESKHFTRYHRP
Chain of UniProt Q9BUL8 (Q9BUL8 whole entry, looked up): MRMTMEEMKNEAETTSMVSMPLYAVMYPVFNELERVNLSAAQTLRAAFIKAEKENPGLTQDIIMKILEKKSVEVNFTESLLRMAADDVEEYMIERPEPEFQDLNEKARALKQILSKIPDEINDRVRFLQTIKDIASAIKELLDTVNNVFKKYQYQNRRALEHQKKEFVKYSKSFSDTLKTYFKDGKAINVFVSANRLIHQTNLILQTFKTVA
Chain of UniProt Q9H7Z7 (Q9H7Z7 whole entry, looked up): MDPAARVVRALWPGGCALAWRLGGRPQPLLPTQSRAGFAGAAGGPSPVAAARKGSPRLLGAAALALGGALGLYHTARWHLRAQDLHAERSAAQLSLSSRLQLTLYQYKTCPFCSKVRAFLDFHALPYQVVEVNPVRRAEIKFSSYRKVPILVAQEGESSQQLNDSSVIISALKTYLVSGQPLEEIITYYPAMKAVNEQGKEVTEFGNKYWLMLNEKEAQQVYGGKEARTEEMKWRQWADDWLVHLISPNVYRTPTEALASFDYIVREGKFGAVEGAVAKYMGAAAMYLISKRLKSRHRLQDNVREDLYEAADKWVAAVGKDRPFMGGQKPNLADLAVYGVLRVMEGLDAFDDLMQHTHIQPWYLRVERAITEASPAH

Row | Target | log2 fold change (nilotinib) | log2 fold change [1] | log2 fold change (dasatinib) | log2 fold change [2] | log2 fold change [3] | log2 fold change (quisinostat) | log2 fold change (tipifarnib) | log2 fold change [4] | log2 fold change [5] | log2 fold change [6]
1 | PRKRA (UniProt O75569) | 0 | -0.001 | -0.01 | 0.034 | 0.029 | -0.058 | 0.016 | 0.036 | 0.012 | -0.043
2 | PPP3CA isoform 2 (UniProt Q08209) | 0.241 (active) | 0.121 | 0.027 | -0.082 | -0.03 | -0.051 | 0.037 | 0.048 | -0.005 | -0.002
3 | PLIN2 (UniProt Q99541) | 0.088 | -0.012 | -0.092 | 0 | 0.008 | -0.031 | -0.153 | 0.038 | -0.003 | -0.018
4 | PTGES2 (UniProt Q9H7Z7) | 0.446 | -0.044 | 0.01 | -0.019 | 0.015 | -0.046 | -0.057 | -0.012 | -0.056 | -0.078
5 | PFKFB2 (UniProt O60825) | -0.04 | 0.011 | 0.017 | -0.043 | 0.014 | 0.024 | -0.011 | -0.046 | -0.003 | -0.009
6 | PUS1 (UniProt Q9Y606) | 0.005 | -0.042 | -0.01 | 0.01 | 0.018 | -0.058 | 0.018 | 0.043 | 0.036 | -0.023
7 | PTK2B (UniProt Q14289) | 0.011 | 0.109 | 0.041 | 0.026 | 0.059 | -0.122 | -0.067 | 0.377 (active) | 0.072 | -0.04
8 | PRMT8 (UniProt Q9NR22) | 0.007 | -0.021 | -0.039 | -0.01 | -0.023 | -0.057 | 0.036 | 0.034 | -0.023 | -0.056
9 | PMS2 (UniProt P54278) | -0.024 | -0.021 | -0.1 | 0.039 | 0.047 | -0.011 | -0.078 | 0.043 | 0 | -0.006
10 | PPT2 isoform 3 (UniProt Q9UMR5) | 0.01 | -0.019 | 0.006 | -0.019 | 0.025 | -0.004 | -0.025 | 0.032 | 0.002 | 0.02
11 | PIKFYVE (UniProt Q9Y2I7) | 0.017 | -0.017 | -0.022 | -0.015 | 0.009 | -0.014 | -0.035 | 0.007 | 0.027 | -0.005
12 | PDIA4 (UniProt P13667) | 0.008 | -0.006 | 0.006 | 0.014 | 0.004 | 0.154 | 0.029 | -0.004 | -0.02 | 0.008
13 | PI4KB (UniProt Q9UBF8) | 0.003 | 0.145 | 0.002 | 0.165 | 0.013 | -0.072 | -0.024 | -0.026 | -0.049 | -0.014
14 | PRADC1 (UniProt Q9BSG0) | 0.1 | -0.1 | 0.019 | -0.047 | 0.053 | -0.007 | 0.296 | -0.031 | -0.016 | 0.013
15 | PGPEP1 (UniProt Q9NXJ5) | 0.018 | 0.019 | -0.067 | 0.07 | 0.011 | 0.041 | -0.006 | -0.033 | -0.03 | 0.033
16 | QKI (UniProt Q96PU8) | -0.053 | 0.006 | -0.02 | 0.062 | -0.038 | -0.013 | -0.024 | 0.055 | -0.005 | -0.008
17 | PWP1 (UniProt Q13610) | -0.016 | 0.009 | 0.065 | 0.005 | 0.048 | 0.068 | 0.017 | -0.005 | -0.003 | 0.036

Row | Target | log2 fold change (nilotinib) | log2 fold change [1] | log2 fold change (dasatinib) | log2 fold change [2] | log2 fold change [3] | log2 fold change (quisinostat) | log2 fold change (tipifarnib) | log2 fold change [4] | log2 fold change [5] | log2 fold change [6]
18 | POLR2F (UniProt P61218) | 0.023 | -0.019 | 0.274 | 0.107 | -0.015 | -0.034 | 0.015 | 0.008 | -0.052 | -0.021
19 | PRMT7 (UniProt Q9NVM4) | 0.039 | -0.01 | 0.032 | -0.029 | -0.032 | -0.041 | -0.011 | 0.023 | 0.028 | 0.025
20 | PHKA1 (UniProt P46020) | -0.059 | 0.14 | -0.138 | -0.007 | 0.029 | -0.072 | -0.021 | 0.272 (active) | 0.091 | -0.053
21 | PTPN2 (UniProt P17706) | 0 | 0.026 | -0.026 | -0.041 | 0.014 | -0.067 | -0.001 | 0.025 | 0.006 | -0.005
22 | PFAS (UniProt O15067) | 0.015 | -0.023 | -0.031 | -0.017 | 0.008 | -0.037 | 0.01 | 0.01 | 0.005 | -0.009
23 | PTP4A1 (UniProt Q93096) | -0.035 | 0.005 | 0.026 | -0.057 | 0 | 0.151 | 0.011 | -0.059 | -0.011 | -0.029
24 | PIP5K1A (UniProt Q99755) | -0.091 | 0.011 | -0.137 | -0.082 | 0.033 | -0.165 | 0.032 | 0.034 | -0.041 | 0.01
25 | PUS3 (UniProt Q9BZE2) | -0.019 | 0.045 | -0.063 | -0.042 | 0.145 | 0.078 | -0.007 | -0.003 | 0.023 | 0.075
26 | PGRMC1 (UniProt O00264) | 0.028 | 0.015 | 0.026 | -0.078 | 0.012 | 0.106 | 0.003 | -0.059 | 0.017 | 0.056
27 | PLEKHF1 (UniProt Q96S99) | -0.03 | -0.028 | -0.016 | 0.012 | -0.027 | -0.009 | -0.012 | 0.021 | -0.002 | -0.023
28 | PDCD10 (UniProt Q9BUL8) | 0.006 | 0.121 | 0.077 | 0.03 | 0.013 | -0.053 | -0.005 | 0.114 | -0.018 | 0.004
29 | PHACTR4 isoform 2 (UniProt Q8IZ21) | 0.005 | -0.004 | 0.022 | -0.016 | 0.012 | -0.017 | -0.015 | -0.006 | -0.002 | -0.027
30 | PCIF1 (UniProt Q9H4Z3) | 0.018 | -0.089 | 0.118 | 0.011 | -0.439 (active) | 0.019 | 0.015 | -0.016 | -0.006 | 0.022
31 | PTPN6 isoform 4 (UniProt P29350) | -0.002 | -0.028 | 0.028 | -0.043 | 0.071 | 0.01 | 0.055 | -0.03 | -0.128 | 0.062
32 | PICALM (UniProt H0YEH1) | -0.023 | -0.012 | -0.039 | -0.007 | -0.005 | -0.095 | 0.019 | 0.166 | -0.021 | -0.042
33 | PELO (UniProt Q9BRX2) | 0.012 | -0.025 | 0.052 | -0.026 | 0.032 | -0.022 | 0.007 | 0.037 | 0.018 | -0.029
